Only some compounds are listed: those with a hit (about 6.1% of all), similar ones and a draw of the others.
RORg inh = ROR gamma (mouse) transcription inhibition; P51450; Drosophila S2 Gal4-RORgamma UAS-luciferase reporter, 20 h; Potency, µM (top dose mostly 53.6 µM), without a hit: at the highest dose activity change, negative = inhibition, actives largely listed as inhibitors; 310,000 compounds, 5.4% hits; AID 2551; further: on the % scale 0 is the no-effect control and ±100 the full control effect; nearly all actives have a fitted effect of over 60% in size
Target sequence (P51450 whole entry, looked up, the tested form may be a part): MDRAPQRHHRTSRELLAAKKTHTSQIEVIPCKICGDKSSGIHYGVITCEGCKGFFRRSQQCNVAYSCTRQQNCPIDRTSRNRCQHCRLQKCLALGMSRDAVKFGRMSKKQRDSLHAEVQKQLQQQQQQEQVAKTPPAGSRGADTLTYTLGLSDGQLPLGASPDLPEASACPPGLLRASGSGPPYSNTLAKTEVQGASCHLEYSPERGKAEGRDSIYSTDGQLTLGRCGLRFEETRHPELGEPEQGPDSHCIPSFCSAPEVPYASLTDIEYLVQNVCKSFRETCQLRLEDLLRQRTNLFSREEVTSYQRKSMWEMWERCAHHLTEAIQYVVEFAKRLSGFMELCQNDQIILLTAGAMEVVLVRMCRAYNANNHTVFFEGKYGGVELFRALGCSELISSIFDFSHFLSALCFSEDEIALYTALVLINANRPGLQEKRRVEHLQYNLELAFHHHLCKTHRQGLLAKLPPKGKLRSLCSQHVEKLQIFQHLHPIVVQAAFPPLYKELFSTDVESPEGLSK
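Drosophila Schneider cells stably carrying a metallothionein-driven Gal4 DBD–ROR gamma fusion and a UAS-Photinus luciferase reporter were exposed to compound for 1 hr, then induced with copper sulfate (700 uM final) for 20 hr at ambient temperature before luminescence reading.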
TGFb SMAD3 inh = inhibitors of TGF-b signaling | HepG2 CAGA-GFP TGF-b/SMAD3 reporter, GFP fluorescence, 18 h; TGF-beta stimulated, 500 pg/mL final | Potency, µM (series often up to 46.1 µM), inactives show at the top dose activity, negative = inhibition, usual class: inhibitors | 410,000 compounds, 1.2% hits | AID 588855; further: on the % scale 0 is the no-effect control and ±100 the full control effect; nearly all actives have a fitted effect of over 65% in size
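Inhibition of TGF-beta-driven CAGA-GFP reporter expression in HEPG2 cells is measured by cellular GFP fluorescence after 18 h stimulation with 500 pg/mL recombinant TGF-beta in 1% FBS medium at 37 degrees C.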
HepG2 tox = kills HepG2 cells in TGF-b inhibitor counter-screen | HepG2 CAGA-GFP viability, ATP luminescence, 18 h | 410,000 compounds, 0.76% hits | Potency, µM (highest dose often 46.1 µM), for inactives: top-dose activity change, negative = cytotoxicity, usual class: cytotoxic | AID 588856
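CellTiter-Glo luminescence gave cytotoxicity after 18 hours at 37 degrees C. The cells were HepG2 CAGA-GFP in 1% FBS DMEM, stimulated with 500 pg/mL TGF-beta after compound addition. %Activity was normalised to no-cell wells (complete cell-killing) and DMSO (no toxicity), and curves were fitted and classified.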
Gal4-VP16 FLuc = inhibits Gal4-VP16 luciferase reporter, ROR gamma counter-screen; Potency, µM (series often up to 53.6 µM), for inactives: at the highest dose activity, negative = inhibition, usual class: inhibitors; 310,000 compounds, 3.5% hits; Drosophila S2 Gal4-VP16 UAS-luciferase, luminescence, 20 h;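 further: Gal4-VP16 expression switched on by copper sulfate through the metallothionein promoter; on the % scale 0 is the no-effect control and ±100 the full control effect; nearly all actives have a fitted effect of over 50% in size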
ATXN viability = reduces viability in counter-screen for ATXN expression inhibitors; S2 cells (HEK-293 line with an ATXN2-luciferase reporter) viability, CellTiter-Fluor protease fluorescence, 24 h; Potency, µM (top dose mostly 56.7 µM), most hits filed as cytotoxic; 400,000 compounds, 0.49% hits; further: nearly all actives have a fitted effect of over 40% in size
ATXN2 expr inh = reduces ATXN2 reporter expression in HEK-293 cells. HEK-293 ATXN2-luciferase reporter, luminescence, 24 h. Potency, µM (doses to about 57 µM), for the others: top-dose activity change, negative = inhibition, actives largely listed as inhibitors. 360,000 compounds, 0.72% hits. AID 1745845; further: on the % scale 0 is the no-effect control and ±100 the full control effect; nearly all actives have a fitted effect of over 55% in size
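qHTS (up to 57 uM final) was run with 24 h compound exposure of reporter cells at 37 °C. Each well was multiplexed: SteadyGlo luminescence measured ATXN2-luciferase expression after a fluorogenic Gly-Phe-AFC viability readout (25 uM final).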
Numbers without * were called inactive; i = inactive; ? = inconclusive; . = not tested or not shown; ! = not confirmed by another sample; [ ] = dose if it differs, or a comment. The call rests on the fitted dose curve; in most records, active means well fitted curve in the direction sought with a large enough effect; inconclusive means small, poorly fitted or top-dose-only effect, or another doubt; inactive means no such curve, though single readings can be large; an effect the other way counts as inactive or inconclusive. Potency means the concentration at half of the fitted maximal effect.

SMILES | RORg inh | TGFb SMAD3 inh | HepG2 tox | Gal4-VP16 FLuc | ATXN viability | ATXN2 expr inh
NC1=NC[C@H](Cc2ccccc2)N1CCCCC1CCCCC1 | 15.9% | ? | -105.4% | -7.3% | ? | 25.1µM*
Cc1ccc(C)c(N=Nc2nc3ccccc3n2C)c1 | 3.16µM* | ? | -53.6% | 8.91µM* | ? | -14.3%
C=C1[C@@H](O)[C@@H]2O[C@]3(CC[C@H](/C=C/[C@@H](C)[C@@H]4CC(C)=CC5(O[C@H](C[C@@](C)(O)C(=O)OC)CC[C@H]5O)O4)O3)CC[C@H]2O[C@@H]1[C@@H](O)C[C@H](C)[C@H]1OC2(CCCCO2)CC[C@H]1C (some centres not stated) | . | 0.891µM* | -25.6% | . | ? | ?
COc1ccc(Cc2[nH]n3c(=O)cc(C(C)C)nc3c2-c2ccccc2)cc1 | 3.55µM* | ? | 11.2µM* | 10µM* | ? | 22.4µM*
Cc1cc(C(=O)NCCC2=CCCCC2)c(C)o1 | 10µM* | 7.4% | -5.6% | ? | i | 21.3%
COc1ccc(NC(=O)c2sc3nc4n(c(=O)c3c2C)CCC4)c(OC)c1 | . | -6.8% | -16.4% | . | . | .
COc1cccc(/C=N\NC(=O)Cn2nnc3ccccc32)c1O | 1.26µM* | -27.8% | -26.8% | 3.16µM* | i | -24.2%[11.3 µM]
O=C(CCCn1c(=S)[nH]c2cc3c(cc2c1=O)OCO3)N1CCN(c2ccccc2F)CC1 | 12.6µM* | 12.7% | -28.9% | 7.94µM* | i | 2.3%
Cc1nc2ccccn2c1C(=O)NC1CCCCC1 | -0.7% | ? | 2.9% | 1.3% | i | -5.3%
CCCCNc1c(-c2ccc(OC)c(SC(C)CC)c2)nc2cnccn12 (configuration not stated) | . | ? | -77.2% | . | . | ?
Cc1c(O)cccc1C(=O)N[C@@H](CSc1ccccc1)[C@H](O)CN1C[C@H]2CCCC[C@H]2C[C@H]1C(=O)NC(C)(C)C | ? | ? | 15.8µM*! | 0.0% | 11.2µM* | 20µM*!
Cc1ccoc1C(=O)Nc1ccc(CC(=O)O)cc1 | 0.501µM* | -3.0% | -32.9% | ? | i | ?
CCN1CCN(c2nnc(-n3cccc3C(=O)NCc3ccccc3OC)s2)CC1 | . | -18.8% | 2.4% | . | . | .
COC(=O)c1ccccc1NC(=O)c1ccc(CN2CC(=O)N3CCCCC3C2=O)cc1 (configuration not stated) | . | -4.0% | -6.5% | . | . | .
Cc1ccc(S(=O)(=O)NCCC(=O)Nc2ccc(Cl)c(Cl)c2)cc1C | ? | ? | -45.8% | 11.2µM* | i | .
O=c1[nH]c(=O)n([C@H]2C[C@@H](O)[C@@H](CO)O2)cc1I | . | . | . | . | . | -0.2%
CCC1=Nc2cc(C(=O)N3CCCCC3)ccc2Sc2ccc(C)cc21 | 13.9% | -15.8% | -4.2% | 2.3% | 31.6µM* | ?
Cc1ccc(C)c(CNC(=O)CN2C(=O)CSc3ccc(S(=O)(=O)N(C)C)cc32)c1 | . | ? | -18.0% | . | i | 2.1%
COC(C(=O)NNS(=O)(=O)c1ccccc1[N+](=O)[O-])c1ccccc1 (configuration not stated) | . | 6.0% | -10.8% | . | i | 4.8%
CCCCNC(=O)CCCCCn1c(=O)[nH]c2ccccc2c1=O | . | -22.0% | 3.7% | . | . | .
CC(Cc1cccs1)NC(=S)Nc1ccccc1 (configuration not stated) | 4.47µM* | -21.2% | -20.5% | 7.08µM* | i | 12.0%
COc1ccccc1OCC(=O)NNc1c2ccccc2nc2ccccc12 | 1.58µM* | ? | -46.2% | 0.794µM* | ? | .
COc1cc(C)c(CN2CCc3nnc(C(C)NC(=O)c4cc(F)ccc4F)n3CC2)cc1C (configuration not stated) | . | . | . | . | i | .
COc1ccc(-c2cc3nc4n(c(=O)c3s2)CCCCC4)cc1 | -10.7% | 10.9% | -50.6% | -17.6% | i | 2.1%
COc1cccc(OC)c1C(=O)NC(=S)N1CCCCC1c1cccnc1 (configuration not stated) | 22.4µM* | 8.3% | 1.5% | -16.8% | i | 2.0%
SMILES | RORg inh | TGFb SMAD3 inh | HepG2 tox | Gal4-VP16 FLuc | ATXN viability | ATXN2 expr inh
Cn1nnc2c(N3CCN(c4cccc(Cl)c4)CC3)ncnc21 | . | 1.5% | 1.5% | . | . | .
Cc1ccc(-c2nc(C)c(C(=O)O)s2)cc1 | 8.91µM* | 11.2% | -9.1% | ? | i | 39.2%
Cc1ccc(-c2csc3ncnc(Sc4nnc(CN5CCCCCC5=O)o4)c23)cc1 | 10µM* | 0.0% | -99.9% | ? | . | 28.2µM*
Cc1nn(CC(=O)NNC(=S)Nc2ccccc2)c(C)c1[N+](=O)[O-] | 8.91µM* | 16.9% | 3.8% | 12.6µM* | i | 1.5%
COc1ccccc1CCNC(=O)C(C)Sc1nc(-c2ccccc2)cc(C(F)(F)F)n1 (configuration not stated) | . | -9.6% | -44.4% | . | i | -6.8%
Cc1onc(-c2c(F)cccc2Cl)c1C(=O)NC(=S)NCc1cccnc1 | 15.8µM* | -4.3% | 0.1% | ? | i | -5.1%
Cn1c(=S)[nH]c2scc(-c3cccs3)c2c1=O | 0.794µM* | -11.1% | -16.7% | 5.01µM* | i | -18.8%
COc1ccc(S(=O)(=O)N2CCN(c3ccc(Cl)c(Cl)c3)CC2)c2ccccc12 | . | -5.9% | -22.0% | . | i | -20.2%
S=c1[nH]nc(COc2ccc3ccccc3c2)o1 | ? | -9.6% | -13.0% | 3.98µM* | i | 14.8%
CC1=Nc2cc(C(=O)NCCc3ccc(Cl)cc3)ccc2Sc2ccc(C)cc21 | . | 8.91µM* | -17.4% | . | . | .
COc1cc(OC)c(/C=C/c2ccc3ccccc3[n+]2C)c(OC)c1 | . | 6.5% | -17.9% | . | . | .
COc1ccc(Nc2cccccc2=O)cc1 | -0.3% | -12.4% | 1.4% | 15.2% | i | 60.6%
CC1Cc2c(COc3ccccc3)nc3c(c2CO1)CN(CCOc1ccccc1)CC3 (configuration not stated) | -12.4%[10 µM] | . | . | -3.8%[10 µM] | . | .
O=c1[nH]c2cc(Cl)ccc2n1-c1ccccc1 | 15.3% | -3.1% | -41.4% | -2.9% | i | -0.6%
Nc1nsc2ccccc12 | 14.1µM* | ? | -79.1% | ? | i | -28.1%
COc1cc(/C=N/N=C(\N)c2nonc2N)ccc1O | -2.7% | -1.9% | -6.2% | 28.4% | i | 31.8%
CCOc1ccc(-n2c(SCC(=O)N3CCC(C)CC3)nc3c([nH]c4ccccc43)c2=O)cc1 | . | 2.1% | -12.3% | . | i | 3.1%
C[C@H](NC(=O)c1nc[nH]c1C(=O)N1CCc2ccccc2C1)C(=O)OC(C)(C)C | ? | -7.4% | -4.2% | ? | i | -9.9%

Screening data from PubChem.
